# High-throughput results as filed in PubChem BioAssay.
# Mtb RmlCD inh: M. tuberculosis RmlC/RmlD inhibition; RmlC+RmlD coupled enzyme assay, percent inhibition; primary screen in compound mixtures; inhibition, % at 3.6 µM; 160,000 compounds, 0.03% hits; in the data active means inhibition mostly above about 34%, no sharp cut-off; inconclusive means no clear call, values can overlap the other calls; inactive means mostly below about 22%
# VHR inh abs: DUSP3 (human) phosphatase inhibition; P51452; recombinant VHR phosphatase, pNPP absorbance; inhibition, % at 13.3 µM; 290,000 compounds, 0.52% hits; in the data active means inhibition above about 50%
# Target sequence (P51452 whole entry, looked up): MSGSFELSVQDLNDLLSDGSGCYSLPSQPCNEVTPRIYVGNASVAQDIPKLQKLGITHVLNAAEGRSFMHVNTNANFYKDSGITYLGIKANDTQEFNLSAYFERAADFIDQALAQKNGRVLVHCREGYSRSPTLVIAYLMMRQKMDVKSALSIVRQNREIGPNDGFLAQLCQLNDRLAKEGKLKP
# * hit, by the source's call; ? = inconclusive; / = not tested or not shown. Shown are actives, neighbours in structure and some others; about 0.54% of the full set was active somewhere.
SMILES,Mtb RmlCD inh,VHR inh abs
COc1ccc(OC)c2[nH]c(=O)c(CCNS(=O)(=O)c3ccc(F)cc3)cc12,/,-9.4
O=C(c1ccc(Cl)cc1Cl)N1CCC(c2nc3c(nnn3Cc3ccco3)c(=O)[nH]2)CC1,8.7,27.7
COc1ccc(-c2cc3nc4n(c(=O)c3s2)CCCCC4)cc1,-8.1,26.9
CCCCNC(=O)CSc1nc2cc3c(cc2c(=O)n1CCC(=O)NCCc1ccc(OC)c(OC)c1)OCO3,-6.7,-19.7
COc1ccccc1N1CCN(C2CCCN(C(=O)c3cscn3)C2)CC1 (stereo not drawn),/,5.3
CCc1nc(N2CCN(C(=O)c3ccco3)CC2)c2oc3ccccc3c2n1,-1.8,51.9*
COc1ccc(NC(=S)N(C(C)C)C2CCN(C(C)C)CC2)cc1Cl,/,52.6*
O=C(OC(C(=O)NC1CCCCC1)c1ccccc1F)c1ccco1 (stereo not drawn),/,14.4
COC(=O)[C@H](CC(C)C)NC(=O)c1cc2c(cn1)[nH]c1ccccc12,/,8.6
O=c1[nH]c(N/N=C/c2ccc(O)cc2)nc2ccccc12,/,1.1
O=C(O)CN1C(=O)/C(=C\c2cc(Br)ccc2OCc2ccc(Cl)cc2)SC1=S,/,57.3*
COCCNC(=O)c1oc2ccc3c(c2c1C)C(O)CC(C)(C)O3 (stereo not drawn),/,56.9*
CC1CN(C(=O)CCN2C(=O)c3ccccc3C2=O)CC(C)O1 (stereo not drawn),/,11.8
COc1ccc(CCNC(=O)c2c(O)c3ccccc3n(C)c2=O)cc1,/,8.5
Nc1nc(-c2ccco2)c(-c2ccco2)s1,/,13.6
COc1ccc(-c2noc(CN(C(=O)c3cccs3)C(C)C)n2)cc1,/,20.8
COC(=O)[C@@H](Cc1c[nH]c2ccccc12)NC(=O)c1ccc2c(c1)OCO2,/,52.6*
O=C(NC1CCCCC1)c1cc(N2C(=O)CCC2=O)ccc1Cl,/,3.0
O=C(N=C1SC2CS(=O)(=O)CC2N1c1ccccc1)C1CC1 (stereo not drawn),/,-9.0
CCn1c(=N)n(CC(=O)OC)c2ccccc21,5.9,55.9*
COCc1ccc2oc(C(=O)O)cc2c1,1.0,0.0
Cc1cc(OC(C)C(=O)NCCCN2CCOCC2)ccc1Cl (stereo not drawn),/,50.2*
COc1ccccc1C(=O)c1nc2ccccc2n1C,/,58.2*
CC1=C([N+](=O)[O-])C(c2ccccc2Cl)NC(=O)N1 (stereo not drawn),/,17.9
COc1ccccc1C(=O)Nc1ccc2c(C)cc(=O)oc2c1,/,-8.2
SMILES,Mtb RmlCD inh,VHR inh abs
Cc1cc(C)nc(NC(=O)/C=C/c2cccs2)c1,25.2,39.7
O=C(Nc1nnc(-c2ccc3c(c2)CCCC3)o1)C1COc2ccccc2O1 (stereo not drawn),-6.3,50.3*
CCn1c(=N)n(CC(=O)C(C)(C)C)c2ccccc21,/,-11.1
O=C(NCCCN1CCCCC1)c1ccc(CS(=O)c2ccc(F)cc2)o1 (stereo not drawn),/,52.5*
Cc1ccc(S(=O)(=O)N2CCCC2C(=O)NCc2ccccc2F)cc1 (stereo not drawn),/,-17.1
COc1ccc(-c2cc(C(=O)N3CCCCCC3)no2)cc1OC,/,33.9
O=C(Nc1ccc(C(=O)O)cc1)/C(=C\c1cccc([N+](=O)[O-])c1)NC(=O)c1ccc(Br)o1,0.2,-5.2
O=c1c2c(nc3n1CCS3)c1cc(F)ccc1n2Cc1cc(=O)n2cc(Cl)ccc2n1,-9.1,20.6
CSc1nc(C)cc(OCC(=O)N/N=C/c2ccccc2O)n1,/,16.4
COc1ccc(-c2cc(C(F)(F)F)nc(SCC(=O)NCCCN3CCOCC3)n2)cc1,3.6,-2.8
COc1ccc(C2C([N+](=O)[O-])=C(N)Oc3c2c(=O)oc2ccccc32)cc1 (stereo not drawn),3.4,36.0
CCOc1ccc(C(c2nnnn2C(C)(C)C)N2CCN(C(=O)c3ccco3)CC2)cc1 (stereo not drawn),/,59.1*
COc1ccccc1N1CCN(C2CCCN(C(=O)CCn3cncn3)C2)CC1 (stereo not drawn),/,57.1*
O=C(O)C1CCCN1S(=O)(=O)c1ccc(Cl)cc1 (stereo not drawn),/,27.4
CSc1ccccc1-c1nc(-c2ccncc2)no1,/,1.9
CN(Cc1ccccc1F)c1ncnc2sccc12,/,34.4
CCOC(=O)Cc1csc(NC(=O)CC)n1,/,25.8
O=c1[nH]c(N/N=C\c2ccc(F)cc2)nc2ccccc12,/,57.4*
COc1cc(C(C(=O)NC2CCCC2)N(CCO)C(=O)Cn2nnc(-c3ccc(C)o3)n2)ccc1O (stereo not drawn),/,6.7
OCCN(Cc1ccccc1)c1ncnc2sccc12,/,51.1*
Cc1ccccc1OCC(=O)N/N=C/c1ccc([N+](=O)[O-])o1,-8.2,51.9*
Cc1nn2c(C)c(C(=O)Nc3ccccc3)cnc2c1C#N,-5.8,51.4*
CC(C)CNS(=O)(=O)c1ccc(CCC(=O)NC2CCCC2)cc1,2.9,51.7*
O=C(NCc1ccc2c(c1)OCO2)c1c(Cl)cccc1Cl,/,55.5*
CCn1c(=O)n(CC)c2cc(N3CCCC3)c(NC(=O)c3ccccc3OC)cc21,/,52.2*
SMILES,Mtb RmlCD inh,VHR inh abs
CC1(C)Cc2c(cnn2-c2ccc(F)cc2)C(NC(=O)c2ccc(=O)oc2)C1 (stereo not drawn),/,3.6
N#C/C(=C\c1ccc(-c2ccccc2)o1)C(=O)Nn1cnnc1,9.2,56.7*
Cn1cc(C(=O)NS(=O)(=O)Nc2ccc(Br)cc2)c2ccccc21,/,20.9
CC(=O)Nc1nnc(-c2ccc3c(c2)CCCC3)o1,-9.5,25.2
Cc1ccc(C(=O)C(c2ccccc2)N2Cc3ccccc3C2=N)cc1 (stereo not drawn),/,-2.7
O=C(NC1CCCCC1)C1CCCN1S(=O)(=O)c1ccc(Cl)cc1 (stereo not drawn),/,53.3*
O=C(CCc1nc2ccccc2c(=O)[nH]1)N1CCN(C/C=C/c2ccccc2)CC1,1.0,6.7
CSc1ccccc1OCc1cc(C(=O)N(Cc2nccn2C)C(C)C)no1,/,15.0
CCOC(=O)N1CCN(C(=O)c2ccc(CS(=O)c3ccccc3)o2)CC1 (stereo not drawn),/,16.6
CC(Oc1ccc(Cl)cc1Cl)C(=O)NCCCN1CCOCC1 (stereo not drawn),5.3,12.4
O=C(CCS(=O)(=O)c1cc2c(cc1Cl)NC(=O)CO2)NCc1ccc(F)cc1,/,9.4
COc1cc(C(=O)O[C@H]2CC(C)=CC[C@@]3(C)CC[C@@](O)(C(C)C)[C@H]23)ccc1O,/,-11.0
CC(C)(C)c1cc(C2=CSC3=NCCN23)cc(C(C)(C)C)c1O,/,9.8
O=C(CCn1cccn1)N1CCCC(N2CCN(c3cccc(Cl)c3)CC2)C1 (stereo not drawn),/,-4.0
O=C(O)CC(C(=O)O)N1C(=O)/C(=C/C=C/c2ccco2)SC1=S (stereo not drawn),48.7,54.3*
Cc1cccc(/C=C\c2nc3ccccc3c(=O)[nH]2)c1,/,7.3
COc1cc(CC(NC(C)=O)C(=O)NC2CCN(C(=O)Nc3ccccc3C)CC2)cc(OC)c1 (stereo not drawn),/,-11.2
CCCCOCCCn1c(-c2ccco2)nc2nc3ccccc3nc21,56.6*,8.1
COc1ccc(NC(=O)CN2C(=O)COc3ccc(C)cc32)cc1,/,2.3
CCCOc1ccc(/C=N/NC(=O)CSCc2ccc([N+](=O)[O-])cc2)cc1OCC,-8.0,42.7
